Some structures have more than one record in an assay (separate samples or runs), and their calls can disagree. The source made the active and inactive calls. The calls were made as follows: active = hit-call score of the fitted dose curve at least 0.9, where 1 is the maximum; inactive = score below 0.9.
Experiments:
[1] = read-out: TIMP metallopeptidase inhibitor 1 (TIMP1), TIMP1 (gene 7076); test: BSK_hDFCGF_TIMP1: BioMAP Diversity Plus: hDFCGF Assay for TIMP metallopeptidase inhibitor 1 (TIMP1) Biomarker Activity (AID 2283062); details: primary human foreskin fibroblasts; actives raise or lower the signal
Procedure, shortened: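 Human foreskin fibroblast primary cultures dosed for 24 h; secreted/surface TIMP-1 quantified by ELISA. Bidirectional curve fitting against DMSO baseline; cytotoxicity tracked in parallel cultures by SRB total-protein staining.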

[2] = read-out: Monokine induced gamma interferon (MIG), CXCL9 (gene 4283); test: BSK_hDFCGF_MIG: BioMAP Diversity Plus: hDFCGF Assay for Monokine induced gamma interferon (MIG) Biomarker Activity (AID 2283063); details: primary human foreskin fibroblasts; actives raise or lower the signal
Procedure, shortened: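 MIG/CXCL9 measured by ELISA 24 h after dosing primary human skin fibroblasts. Activity fitted in both directions against DMSO controls. Cytotoxicity was checked in parallel cultures by SRB staining read at 560 nm.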

[3] = read-out: Matrix Metallopeptidase 1 (MMP1), MMP1 (gene 4312); test: BSK_hDFCGF_MMP1: BioMAP Diversity Plus: hDFCGF Assay for Matrix Metallopeptidase 1 (MMP1) Biomarker Activity (AID 2283064); details: primary human foreskin fibroblasts; actives raise or lower the signal
Procedure, shortened: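 Primary human foreskin fibroblasts exposed to chemicals for 24 h; MMP1 measured by ELISA. Cytotoxicity tracked by SRB staining in parallel cultures; bidirectional fit relative to DMSO.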

[4] = read-out: Vascular cell adhesion molecule 1 (VCAM1), VCAM1 (gene 7412); test: BSK_hDFCGF_VCAM1: BioMAP Diversity Plus: hDFCGF Assay for Vascular cell adhesion molecule 1 (VCAM1) Biomarker Activity (AID 2283065); details: primary human foreskin fibroblasts; actives raise or lower the signal;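 as to AC50: VCAM-1 protein level quantified by ELISA after 24 h chemical exposure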
Procedure, shortened: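 Human foreskin fibroblast primary cells dosed with chemical, VCAM-1 measured by ELISA at 24 h. Bidirectional curve fitting relative to DMSO as negative control/baseline.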

[5] = read-out: Intercellular Adhesion Molecule 1 (ICAM1), ICAM1 (gene 3383); test: BSK_KF3CT_ICAM1: BioMAP Diversity Plus: KF3CT Assay for Intercellular Adhesion Molecule 1 (ICAM1) Biomarker Activity (AID 2283067); details: primary human keratinocytes with fibroblasts; actives raise or lower the signal
Procedure, shortened: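 Human keratinocyte–foreskin fibroblast co-culture was treated for 24 h. Cell-surface ICAM-1 was quantified by ELISA, fitted bidirectionally relative to DMSO. Cytotoxicity was checked in parallel cultures by SRB total-protein staining.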

[6] = read-out: Interferon-gamma inducible Protein 10 (IP10), CXCL10 (gene 3627); test: BSK_KF3CT_IP10: BioMAP Diversity Plus: KF3CT Assay for Interferon-gamma inducible Protein 10 (IP10) Biomarker Activity (AID 2283068); details: primary human keratinocytes with fibroblasts; actives raise or lower the signal
Procedure, shortened: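 KF3CT co-culture (keratinocytes + foreskin fibroblasts), 24 h compound, IP-10 by ELISA; bidirectional fit vs DMSO baseline.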

[7] = BSK_KF3CT_SRB: Viability Assessment in the BioMAP Diversity Plus: KF3CT Assay (AID 2283069); details: primary human keratinocytes with fibroblasts;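 also: total protein by sulforhodamine B staining as a cytotoxicity measure; read 24 h after compound addition; fitted for both signal gain and loss against DMSO baseline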
Procedure, shortened: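 Human keratinocyte and foreskin fibroblast co-culture exposed to chemical for 24 h. Total protein measured in parallel cultures by 0.1% sulforhodamine B staining after 10% TCA fixation, read at 560 nm; bidirectional fit relative to DMSO.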

[8] = read-out: Interleukin-1 alpha (IL1a), IL1A (gene 3552); test: BSK_KF3CT_IL1a: BioMAP Diversity Plus: KF3CT Assay for Interleukin-1 alpha (IL1a) Biomarker Activity (AID 2283070); details: primary human keratinocytes with fibroblasts; actives raise or lower the signal
Procedure, shortened: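 Primary human keratinocyte plus foreskin fibroblast co-culture, dosed and measured at 24 h in 96-well plates. IL-1a level quantified by ELISA; bidirectional fit relative to DMSO.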

[9] = read-out: TIMP metallopeptidase inhibitor 2 (TIMP2), TIMP2 (gene 7077); test: BSK_KF3CT_TIMP2: BioMAP Diversity Plus: KF3CT Assay for TIMP metallopeptidase inhibitor 2 (TIMP2) Biomarker Activity (AID 2283071); details: primary human keratinocytes with fibroblasts; actives raise or lower the signal
Procedure, shortened: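 Human primary keratinocyte/foreskin fibroblast co-culture dosed with chemical and sampled at 24 h. TIMP-2 levels quantified by ELISA; bidirectional fitting against DMSO negative control as baseline.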

[10] = read-out: Transforming growth factor beta 1 (TGFb1), TGFB1 (gene 7040); test: BSK_KF3CT_TGFb1: BioMAP Diversity Plus: KF3CT Assay for Transforming growth factor beta 1 (TGFb1) Biomarker Activity (AID 2283072); details: primary human keratinocytes with fibroblasts; actives raise or lower the signal
Procedure, shortened: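 Human keratinocyte plus foreskin fibroblast primary co-culture, dosed with chemical for 24 h. TGF-b1 quantified by ELISA. Activity fitted bidirectionally against DMSO negative control as baseline.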

[11] = read-out: C-C motif chemokine 2 (Homo sapiens) (UniProt P13500); test: BSK_KF3CT_MCP1: BioMAP Diversity Plus: KF3CT Assay for Monocyte Chemoattractant Protein 1 (MCP1/CCL2) Biomarker Activity (AID 2283073); details: primary human keratinocytes with fibroblasts; actives raise or lower the signal
Procedure, shortened: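 Human keratinocyte–foreskin fibroblast co-culture; MCP-1 measured by ELISA 24 h after dosing. Bidirectional fit vs DMSO; cytotoxicity tracked by SRB total protein in parallel cultures.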

[12] = read-out: Matrix Metallopeptidase 9 (MMP9), MMP9 (gene 4318); test: BSK_KF3CT_MMP9: BioMAP Diversity Plus: KF3CT Assay for Matrix Metallopeptidase 9 (MMP9) Biomarker Activity (AID 2283074); details: primary human keratinocytes with fibroblasts; actives raise or lower the signal
Procedure, shortened: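 Human keratinocyte and foreskin fibroblast co-culture exposed to chemicals for 24 h; MMP9 biomarker measured by ELISA, bidirectional fitting relative to DMSO; cytotoxicity tracked by SRB total protein staining in parallel cultures.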

[13] = read-out: urokinase plasminogen activator (uPA), PLAU (gene 5328); test: BSK_KF3CT_uPA: BioMAP Diversity Plus: KF3CT Assay for urokinase plasminogen activator (uPA) Biomarker Activity (AID 2283075); details: primary human keratinocytes with fibroblasts; actives raise or lower the signal
Procedure, shortened: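 Primary human keratinocyte/foreskin fibroblast co-culture exposed to chemical; uPA measured by ELISA at 24 h. Bidirectional fit versus DMSO, with parallel SRB total-protein staining for cytotoxicity.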

CD40, CD40 (gene 958) = test: BSK_LPS_CD40: BioMAP Diversity Plus: LPS Assay for CD40 Biomarker Activity (AID 2283076); details: primary human HUVEC with PBMC; actives raise or lower the signal
Procedure, shortened: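 HUVEC plus PBMC co-culture stimulated with LPS; CD40 quantified by ELISA 24 h after compound dosing. Fitting was bidirectional relative to DMSO. SRB staining of parallel cultures flagged overt cytotoxicity.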

[14] = read-out: E-selectin (Homo sapiens) (UniProt P16581); test: BSK_LPS_Eselectin: BioMAP Diversity Plus: LPS Assay for Eselectin Biomarker Activity (AID 2283077); details: primary human HUVEC with PBMC; actives raise or lower the signal
Procedure, shortened: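 Human umbilical vein endothelial cells co-cultured with PBMC under LPS stimulation; cell-surface E-selectin measured by ELISA 24 h after dosing. Change in either direction versus DMSO, with SRB total-protein staining in parallel cultures for cytotoxicity.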

[15] = read-out: Interleukin-8 (IL8), CXCL8 (gene 3576); test: BSK_LPS_IL8: BioMAP Diversity Plus: LPS Assay for Interleukin-8 (IL8) Biomarker Activity (AID 2283078); details: primary human HUVEC with PBMC; actives raise or lower the signal
Procedure, shortened: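 Human umbilical vein endothelial cells co-cultured with PBMC, LPS-stimulated, exposed to compound for 24 h. IL-8 quantified by ELISA; fitted in both directions against DMSO, with SRB total-protein staining of parallel cultures for cytotoxicity.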

[16] = BSK_LPS_SRB: Viability Assessment in the BioMAP Diversity Plus: LPS Assay (AID 2283079); details: primary human HUVEC with PBMC;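 also: total protein by sulforhodamine B absorbance as a cytotoxicity measure; measured one day after compound addition; fitted in both directions against DMSO so loss or gain of signal counts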
Procedure, shortened: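 Co-culture of human umbilical vein endothelial cells and PBMC, read 24 h after dosing. Total protein by 0.1% SRB staining after 10% TCA fixation, absorbance at 560 nm; bidirectional fit against DMSO.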

[17] = read-out: Interleukin-1 alpha (IL1a), IL1A (gene 3552); test: BSK_LPS_IL1a: BioMAP Diversity Plus: LPS Assay for Interleukin-1 alpha (IL1a) Biomarker Activity (AID 2283080); details: primary human HUVEC with PBMC; actives raise or lower the signal
Procedure, shortened: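 Human umbilical vein endothelial cells co-cultured with PBMC and stimulated with LPS; IL-1a measured by ELISA 24 h after dosing. Bidirectional fitting against DMSO; cytotoxicity checked by SRB staining in parallel cultures.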

Sequence of E-selectin (Homo sapiens) (P16581 whole entry, looked up): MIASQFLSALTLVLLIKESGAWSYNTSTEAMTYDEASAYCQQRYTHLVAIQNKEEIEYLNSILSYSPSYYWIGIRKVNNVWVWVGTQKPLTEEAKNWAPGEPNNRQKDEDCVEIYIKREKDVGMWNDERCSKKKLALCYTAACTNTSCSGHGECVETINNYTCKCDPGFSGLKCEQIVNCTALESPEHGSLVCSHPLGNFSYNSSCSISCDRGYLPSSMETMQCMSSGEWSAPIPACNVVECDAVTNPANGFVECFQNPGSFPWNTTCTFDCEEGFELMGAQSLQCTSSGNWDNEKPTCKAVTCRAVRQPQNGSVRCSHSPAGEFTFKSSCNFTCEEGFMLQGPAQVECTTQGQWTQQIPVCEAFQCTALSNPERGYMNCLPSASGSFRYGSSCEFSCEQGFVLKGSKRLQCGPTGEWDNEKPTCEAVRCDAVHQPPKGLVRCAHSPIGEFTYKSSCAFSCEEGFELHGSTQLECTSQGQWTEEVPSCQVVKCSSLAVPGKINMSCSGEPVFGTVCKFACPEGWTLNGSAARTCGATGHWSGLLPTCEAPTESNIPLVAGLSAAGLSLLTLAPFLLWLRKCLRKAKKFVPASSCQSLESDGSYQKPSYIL

CCON=C(CC)C1=C(O)CC(c2c(C)cc(C)cc2C)CC1=O (configuration not stated)
outcome [1]: inactive
outcome [2]: inactive
outcome [3]: inactive
outcome [4]: inactive
outcome [5]: inactive
outcome [6]: inactive
outcome [7]: inactive
outcome [8]: inactive
outcome [9]: inactive
outcome [10]: inactive
outcome [11]: inactive
outcome [12]: inactive
outcome [13]: inactive
outcome (CD40, CD40 (gene 958)): inactive
outcome [14]: inactive
outcome [15]: inactive
outcome [16]: inactive
outcome [17]: inactive

N#Cc1cc(Br)c(O)c(Br)c1
outcome [1]: inactive
outcome [2]: inactive
outcome [3]: inactive
outcome [4]: inactive
outcome [5]: inactive
outcome [6]: inactive
outcome [7]: inactive
outcome [8]: inactive
outcome [9]: inactive
outcome [10]: inactive
outcome [11]: inactive
outcome [12]: inactive
outcome [13]: inactive
AC50 (CD40, CD40 (gene 958)): 9.86 µM (active)
outcome [14]: inactive
outcome [15]: inactive
AC50 [16]: 3.97 µM (active)
AC50 [17]: 20 µM (active)

CCCCC(CC)COC(=O)c1ccccc1C(=O)OCC(CC)CCCC (configuration not stated)
outcome [1]: inactive
outcome [2]: inactive
outcome [3]: inactive
outcome [4]: inactive
outcome [5]: inactive
AC50 [6]: 15.1 µM (active)
outcome [7]: inactive
outcome [8]: inactive
outcome [9]: inactive
outcome [10]: inactive
outcome [11]: inactive
outcome [12]: inactive
outcome [13]: inactive
outcome (CD40, CD40 (gene 958)): inactive
outcome [14]: inactive
AC50 [15]: 3.22 µM (active)
AC50 [16]: 4.97 µM (active)
outcome [17]: inactive

COc1nc(C)nc(NC(=O)NS(=O)(=O)c2ccccc2Cl)n1
outcome [1]: inactive
outcome [2]: inactive
outcome [3]: inactive
outcome [4]: inactive
outcome [5]: inactive
AC50 [6]: 0.148 µM (active)
outcome [6]: inactive
outcome [7]: inactive
outcome [8]: inactive
AC50 [9]: 31.6 µM (active)
outcome [9]: inactive
outcome [10]: inactive
outcome [11]: inactive
outcome [12]: inactive
outcome [13]: inactive
outcome (CD40, CD40 (gene 958)): inactive
outcome [14]: inactive
outcome [15]: inactive
outcome [16]: inactive
outcome [17]: inactive

CCOP(=S)(OCC)SCn1c(=O)oc2cc(Cl)ccc21
outcome [1]: inactive
outcome [2]: inactive
AC50 [3]: 2.15 µM (active)
AC50 [4]: 15.6 µM (active)
AC50 [5]: 7.36 µM (active)
outcome [6]: inactive
outcome [7]: inactive
outcome [8]: inactive
outcome [9]: inactive
outcome [10]: inactive
outcome [11]: inactive
outcome [12]: inactive
outcome [13]: inactive
AC50 (CD40, CD40 (gene 958)): 16.6 µM (active)
AC50 [14]: 9.68 µM (active)
AC50 [15]: 16.9 µM (active)
AC50 [16]: 31.6 µM (active)
outcome [17]: inactive

From PubChem BioAssay (EPA / NIEHS)
